This is a sample that favours compounds with a hit; in the whole collection about 1.2% have one here.
RGS16-Gao – modulates binding between human RGS16 and Galphao; O15492+P09471; bead-based flow cytometry RGS16-Galphao binding, fluorescence; actives lie on both sides; binding response (% of control), % at 10 µM; 0.38% of 220,000 active; call rule not given here;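 further: Galphao activated by GDP with aluminum fluoride before binding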
Target sequence (O15492 whole entry, looked up): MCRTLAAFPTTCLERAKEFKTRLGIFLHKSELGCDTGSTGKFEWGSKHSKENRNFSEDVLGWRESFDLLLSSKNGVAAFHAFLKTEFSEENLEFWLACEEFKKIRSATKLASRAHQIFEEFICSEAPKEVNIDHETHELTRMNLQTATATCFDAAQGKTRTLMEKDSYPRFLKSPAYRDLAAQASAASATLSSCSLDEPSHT
Target sequence (P09471 whole entry, looked up): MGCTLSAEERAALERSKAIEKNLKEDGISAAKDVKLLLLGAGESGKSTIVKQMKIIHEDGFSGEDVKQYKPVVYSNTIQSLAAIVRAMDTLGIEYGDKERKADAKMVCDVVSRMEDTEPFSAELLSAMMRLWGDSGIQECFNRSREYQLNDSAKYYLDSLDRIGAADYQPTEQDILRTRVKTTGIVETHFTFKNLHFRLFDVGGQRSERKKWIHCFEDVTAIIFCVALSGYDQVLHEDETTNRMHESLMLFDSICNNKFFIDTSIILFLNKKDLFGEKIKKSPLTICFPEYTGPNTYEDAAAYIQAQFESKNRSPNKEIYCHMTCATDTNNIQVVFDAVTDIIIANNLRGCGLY
GSH bead fluor – GSH bead compound fluorescence profile. GSH beads flow cytometry, compound fluorescence 488/530 nm; stronger effect = higher value. fluorescence (KMESF) at 10 µM. 0.25% of 190,000 active. AID 1776; in the data active means fluorescence above about 89;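 further: glutathione beads carrying GST-tagged Bcl family fusion proteins plus one bare bead set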
Avidin bead fluor – compound fluoresces at 488/530 nm on avidin beads; compound fluorescence 488/530 nm, flow cytometry; stronger effect = higher value; fluorescence (KMESF) at 10 µM; 0.38% of 220,000 active; in the data active means fluorescence above about 47
RGS4-Gao reg – modulates binding of RGS4 to human Galphao. P09471. Multiplexed bead flow cytometry; actives lie on both sides. binding response (% of control), % at 10 µM. 0.33% of 220,000 active; in the data active means binding response below about 49% or above about 150%; inactive means in between;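 further: fluorescent Galphao activated with aluminum fluoride binding bead-coupled RGS4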
Target sequence (P09471 whole entry, looked up): as above
RGS8-Gao – modulates binding of RGS8 to human Galphao. multiplexed bead flow cytometry; actives lie on both sides. response (percent of control binding), % at 10 µM. 0.34% of 220,000 active. AID 1423. P09471; in the data active means response below about 60% or above about 140%; inactive means in between;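 further: Galphao activated as the GDP aluminium fluoride complex binding bead-coupled RGS8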
RGS7-Gao – modulates binding of RGS7 to human Galphao; P09471; Multiplexed bead flow cytometry; actives lie on both sides; binding response (% of control), % at 10 µM; 0.35% of 220,000 active; AID 1439; in the data active means binding response below about 49% or above about 150%; inconclusive means no clear call, values can overlap the other calls; inactive means in between;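 further: fluorescent Galphao held in activated GDP-AlF4 state binding bead-coupled RGS7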
Each line names hits and unclear results; the compound was inactive in the other large screens; [ ] = remark or other dose.

CCOc1ccccc1OCCCC(=O)N1CCN(S(=O)(=O)c2ccc(C)cc2)CC1	GSH bead fluor 256
O=C(CSc1n[nH]c(-c2ccccc2O)n1)N1CCOCC1	none
CCCn1ncc(/C=N/O)c1C	RGS7-Gao inconclusive (no result: GSH bead fluor)
Cn1c(=S)ccc2ccccc21	none
CC(C)(C)c1ccc(C(=O)NC(Cc2ccccc2)C(=O)O)cc1 (stereo not drawn)	none
CCOC(=O)c1ccccc1NC(=O)Cn1cnc2c1c(=O)n(C)c(=O)n2C	RGS16-Gao -15, RGS4-Gao reg -24, RGS8-Gao 7.8, RGS7-Gao -8.2
O=C(NCC(=O)N(c1cccnc1)C(C(=O)NC1CCCC1)c1ccco1)c1cccs1 (stereo not drawn)	Avidin bead fluor 57
CCSc1nnc(NC(=O)C(CC)(C(F)(F)F)C(F)(F)F)s1	none
CN(CC(=O)Nc1ccc(N2CCOCC2)cc1)Cc1cc(=O)n2ccsc2n1	none
CCCn1nnc(NC(=O)c2cccc(OCC(C)C)c2)n1	GSH bead fluor 264
CCCCn1nc2cc(C(=O)NCCc3cccs3)ccc2c1OCC	none
OCCC1CN(Cc2cccn2-c2nccs2)CCN1C1CCCCC1 (stereo not drawn)	none
CC(=O)NC1(C(F)(F)F)NC(=O)N(CC(C)C)C1=O (stereo not drawn)	Avidin bead fluor 53
CCSc1nnc(COc2ccccc2)n1CC	RGS7-Gao inconclusive (no result: GSH bead fluor)
OC(CSc1ccccc1Cl)CN1CCN(c2ccccc2F)CC1 (stereo not drawn)	Avidin bead fluor 89
CCSc1nnc(NC(=O)CCCOc2ccc(C)cc2)s1	none
CC(C)Sc1nc2c([nH]c3ccccc32)c(=O)n1C	Avidin bead fluor 57
CCc1ccc(OCc2nnc(SCCN3CCOCC3)n2C)cc1	GSH bead fluor 260
CC1Oc2ccccc2N(CC(=O)NCc2ccccc2)C1=O (stereo not drawn)	none
O=C(NCCSc1ccccc1)c1cncc(Br)c1	Avidin bead fluor 91
Cc1ccc(CNCC(=O)Nc2cccc(S(=O)(=O)NC3=NCCCCC3)c2)cc1	RGS7-Gao inconclusive
CN(Cc1cc(=O)[nH]c2ccccc12)C(=O)c1ccccc1	GSH bead fluor 271
CCc1cc2c(=O)[nH]c(COC)nc2s1	none
O=C(CNS(=O)(=O)c1c(Cl)cccc1Cl)OCC(=O)N1CCN(c2ccccc2)CC1	none
OCCNC(=S)Nc1cc(Cl)cc(Cl)c1	RGS7-Gao inconclusive (no result: GSH bead fluor)
COc1cccc(N(CC(=O)NCc2ccco2)C(=O)CCC(=O)Nc2nccs2)c1	RGS7-Gao inconclusive (no result: GSH bead fluor)
CCOc1ccccc1C(=O)NCCC(=O)O	none
O=C1COc2ccc(C(=O)COC(=O)Cn3cnc4ccccc43)cc2N1	GSH bead fluor 272
CC(=O)Nc1nonc1-c1nc2ccccc2n1CC1CC1	Avidin bead fluor 57
O=C(O)C1CC=CCC1C(=O)NNc1ccccc1 (stereo not drawn)	none
COc1ccccc1NC(=O)/C(=C\c1cccs1)NC(=O)c1ccco1	Avidin bead fluor 49, RGS7-Gao inconclusive (no result: GSH bead fluor)
CCCCN(C(=O)c1ccc(Cl)c([N+](=O)[O-])c1)c1c(N)n(CCC)c(=O)[nH]c1=O	none
CC12CCC(C(=Nc3ccc(N=C4C(=O)C5(C)CCC4C5(C)C)cc3)C1=O)C2(C)C	Avidin bead fluor 57, RGS7-Gao inconclusive (no result: GSH bead fluor)
CCCSCCCNC(=O)Cn1cc2c(n1)CCCCC2	RGS4-Gao reg 49, RGS8-Gao 56, RGS7-Gao 43
COC(=O)C1=C(C)NC(=O)C1(NC(=O)CN1CCCC1=O)C(F)(F)F (stereo not drawn)	Avidin bead fluor 55
COC(=O)c1cc(OC)c(OC)c(OC)c1N	GSH bead fluor 259
CCOC(=O)CCCNC(=O)COC(=O)c1cccc(C)c1O	GSH bead fluor 261
CCc1ccccc1NC1=CC(=O)CC(C)(C)C1	none
OC(CN1CCOCC1)c1ccc(F)cc1 (stereo not drawn)	RGS7-Gao inconclusive
CCOC(=O)NC1(C(F)(F)F)C(=O)NC(C)=C1C(=O)OC (stereo not drawn)	none
Cc1ccc(-c2csc(NC(=O)CSc3nc4ccccc4c(=O)n3CCCN(C)C)n2)cc1	none
O=S(=O)(Nc1ccccc1)c1ccc2c(c1)CCO2	RGS7-Gao inconclusive (no result: GSH bead fluor)
CC(=O)Nc1ccc2c(c1)OCCOCCOc1cc(NC(C)=O)ccc1OCCO2	RGS7-Gao inconclusive (no result: GSH bead fluor)
Cn1c(SCC(=O)N/N=C/C=C/c2ccccc2[N+](=O)[O-])nc2ccccc21	none
CC1Oc2ccccc2N(CC(=O)NCC2CCCO2)C1=O (stereo not drawn)	Avidin bead fluor 54
CC1=C(C(=O)OCC2CCCO2)C(c2ccsc2)C2=C(CC(C)(C)CC2=O)N1 (stereo not drawn)	none
CN(C)C(=O)c1nc(C#N)c(N(C)C)o1	GSH bead fluor 257
O=C(Cn1cnc2ccccc21)NCc1ccccc1	Avidin bead fluor 58
CCN(CC)CCN1C(=O)C(=O)/C(=C(/O)c2c(C)[nH]c(C(=O)OC)c2C)C1c1cccs1 (stereo not drawn)	none
NC(=O)CC(NC(=O)Cc1ccc(Br)cc1)c1ccc(N2CCC(Cc3ccccc3)CC2)c([N+](=O)[O-])c1 (stereo not drawn)	RGS7-Gao inconclusive (no result: GSH bead fluor)
Cc1occc1C(=O)Nc1cccc([N+](=O)[O-])c1C	RGS7-Gao inconclusive (no result: GSH bead fluor, Avidin bead fluor)
CC(=O)Nc1nc(C2CC2)cc(-c2ccccc2)c1C#N	none
O=c1oc2ccccc2c(O)c1/C=N/c1ccccn1	GSH bead fluor 263
O=C(C(Cc1ccccc1)n1cccc1)N1CCCCC1 (stereo not drawn)	none
O=C(NC(=S)N1CCCCCC1)c1ccc(Cl)cc1Cl	none
CS(=O)(=O)N1CCN(c2cnn(-c3ccccc3)c(=O)c2Cl)CC1	Avidin bead fluor 90
O=c1c(-c2ccnn2-c2ccccc2F)cnc2n1CCS2	GSH bead fluor 249
CC(C)Cn1c(N)c(C(=O)CSc2ncnc3sc4c(c23)CCCC4)c(=O)n(C)c1=O	GSH bead fluor 101
Cc1nn(CC(=O)O)c(=O)c2ccccc12	GSH bead fluor 263
COc1ccccc1CN1C[C@@H]2C[C@@H](c3ccc(C)c(C)c3)N3CCC[C@@]23C1=O	none
Cc1ccc(C)c(C(=O)COc2ccc(C)nc2[N+](=O)[O-])c1	GSH bead fluor 256
CCOc1ccccc1C(=O)NC(CO)C(=O)O (stereo not drawn)	GSH bead fluor 271
Cc1ccc(-n2nnnc2SCC(=O)c2cc(C)n(CC3CCCO3)c2C)cc1 (stereo not drawn)	none
COc1ccc(CNC(=O)CN(Cc2ccccc2)C(=O)c2csnn2)cc1	none
CCN1/C(=C/C=C/c2oc3ccc(-c4ccccc4)cc3[n+]2CC)Oc2ccc(-c3ccccc3)cc21	RGS16-Gao active[activator], GSH bead fluor 640, Avidin bead fluor 994, RGS4-Gao reg active[activator], RGS8-Gao 300.3[activator], RGS7-Gao active[activator]
C=CCNC(=O)COC(=O)c1ccc(Sc2nncn2C)c([N+](=O)[O-])c1	Avidin bead fluor 86

Screening data: PubChem BioAssay, NMMLSC
